This is an account of results in PubChem BioAssay (NCI).

About 83,000 compounds went through this panel and 20% of them were active in at least one assay; those are over-represented in the sample as a whole.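 The test compound was applied at a single concentration to cells in 96-well plates for 48 hours, and percent growth was recorded.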 Values without a mark were called inactive. Active and inactive are the calls of the source. Rule for the calls: active = growth percent below 10; inactive = the rest.

What all share (assay): NCI-60 one-dose screen, 48 h (100 = growth as untreated, 0 = no growth, -100 = all killed)
Holding throughout (conditions): 10 µM unless noted

Assay [1] concerns SK-MEL-2 melanoma.
The subject of assay [2] is EKVX NSCLC.
The subject of assay [3] is SN12C renal.
Assay [4] relates to UO-31 renal.
The subject of assay [5] is TK-10 renal.
Assay [6] relates to ACHN renal.
Assay [7] concerns CAKI-1 renal.
The subject of assay [8] is CCRF-CEM leukemia.
Assay [9] has as its system MOLT-4 leukemia.
Assay [10] deals with SR leukemia.
Assay [11] concerns RPMI-8226 leukemia.
The test system of assay [12] is OVCAR-8 ovarian.
The test system of assay [13] is OVCAR-5 ovarian.
Assay [14] concerns OVCAR-4 ovarian.
Assay [15] has as its system SK-OV-3 ovarian.
Assay [16] deals with IGROV1 ovarian.
Assay [17] has as its system OVCAR-3 ovarian.
For assay [18], the system named is HS 578T breast.
For assay [19], the system named is NCI/ADR-RES ovarian.
The test system of assay [20] is A498 renal.

Regarding `COc1ccc(Cl)cc1Nc1nc(C(F)(F)F)ccc1C(=O)NN`, the growth is 11.7% in assay [1]; 27.9% in [2]; 35.7% in assay [3]; 33.6% in [4]; 26.1% in assay [5]; 6.99% (active) in [6]. Moreover, the growth in assay [7] is 20.5%; in assay [8], -76.5% (active); in [9], 24.5%; in assay [10], 1.9% (active); in [11], 4.71% (active); in assay [12], 18.9%. The growth in assay [13] is 40.6%; in [14], -4.08% (active); in assay [15] it was 8.79% (active); in assay [16] it was 30.3%; in [17] it was 33.6%; in assay [18], 95.8%. For the same compound, the growth in assay [19] was 9.26% (active).

For the compound `Cc1nn(-c2cccc(Cl)c2)c(C)c1N=Nc1ccc(Br)cc1`, the growth in assay [1] is 102%; in [2] it was 87.5%; in assay [3] it was 94.4%; in [4] it was 86.5%; in assay [5] it was 90.1%; in assay [6], 92%. For the same compound, the growth in assay [7] is 86.7%; in assay [8], 97.3%; in assay [9], 98.9%; in assay [10], 92.7%; in assay [11], 95.4%; in assay [12] it was 97.4%. In addition, the growth was 94.1% in [13]; 94.5% in assay [14]; 92.3% in assay [15]; 100% in assay [16]; 96.6% in [18]; 105% in [19].

In the case of `COc1cc(Nc2ncccc2/C=C/C(=O)c2cc(OC)c(OC)c(OC)c2)cc(OC)c1OC`, the growth in assay [1] is 78.3%; in [2], 90.5%; in assay [3], 79.3%; in assay [4] it was 65.6%; in [5], 121%; in assay [6], 76.1%. Also, the growth in assay [7] was 72%; in [8], 40.8%; in assay [9], 70.9%; in [10], 9.53% (active); in [11], 52.1%; in [12] it was 71.4%. The growth in [13] was 102%; in [14] it was 83.1%; in [15] it was 97.4%; in assay [16], 87.1%; in [17], 91.9%; in [18] it was 99.5%. Further, in assay [19], the growth is 79.4%.

`O=C(C(=O)N1CCCC1)c1cn(CCCn2cc(C(=O)C(=O)N3CCCC3)c3cc(Br)ccc32)c2ccc(Br)cc12`: the growth in assay [1] is 107%; in assay [2], 54%; in assay [3] it was 83.3%; in assay [4], 72.6%; in assay [5], 92.7%; in [6], 55.2%. For the same compound, the growth is 46.7% in assay [7]; 74% in [8]; 73.6% in [9]; 65.9% in [10]; 76.8% in assay [11]; 59.6% in assay [12]. The growth in [13] was 94.7%; in [14] it was 5.38% (active); in [15], 90.4%; in assay [16] it was 67.9%; in [17], 60%; in [18], -9.76% (active). Besides, in assay [19], the growth is 51%.

Consider `CC[C@H](C)[C@H](N)C(=O)O`, for which the growth is 109% in [1]; 107% in assay [2]; 101% in assay [3]; 83.9% in [4]; 121% in assay [5]; 103% in assay [6]. Also, the growth in assay [7] is 95.6%; in assay [20], 91%; in assay [10], 90.7%; in assay [11], 104%; in assay [12] it was 107%; in assay [13] it was 97.7%. In addition, the growth is 109% in assay [14]; 107% in assay [15]; 106% in assay [16]; 111% in assay [17]; 91.7% in [18]; 104% in [19].

In the case of `COc1cccc(/C=N\Nc2ccc([N+](=O)[O-])cn2)c1O`, the growth in assay [1] is 77.1%; in [2], 83.9%; in assay [3], 55%; in assay [5] it was 73.5%; in [6] it was 28.5%; in assay [7], 27.8%. The growth is 39.8% in [20]; 79.3% in assay [8]; 58% in assay [9]; 48.3% in assay [10]; 62.6% in [11]; 10.6% in assay [12]. The growth in [13] was 104%; in assay [14], 29.5%; in assay [15], 68.7%; in assay [16] it was 36.2%; in [17], 8.54% (active); in assay [18] it was 63.9%. In addition, in assay [19], the growth was 18.6%.

For the compound `COc1ccc(-c2conc2-n2nc(-c3ccccc3)nc2-c2ccccc2)cc1`, the growth in [1] is 103%; in assay [2], 101%; in [3], 101%; in assay [5] it was 137%; in [6], 97.2%; in assay [7] it was 83.8%. Moreover, the growth is 120% in assay [20]; 106% in assay [8]; 99.1% in assay [9]; 76.2% in assay [10]; 106% in assay [11]; 110% in assay [12]. Moreover, the growth in assay [13] was 104%; in assay [14], 104%; in assay [15], 107%; in assay [16], 101%; in assay [17], 131%; in [18], 111%. For the same compound, in assay [19], the growth is 99.1%.

As for `CC(C)(CCc1ccccn1)C(=O)CCCc1ccccn1`, the growth is 98.7% in assay [1]; 105% in assay [2]; 94.8% in assay [3]; 85.9% in [4]; 97% in assay [5]; 97.4% in assay [6]. Moreover, the growth is 98% in assay [7]; 84.8% in assay [8]; 101% in assay [9]; 90.9% in assay [10]; 105% in [12]; 103% in assay [13]. In addition, the growth in assay [14] was 111%; in assay [15], 108%; in assay [16], 108%; in assay [17] it was 110%; in assay [18] it was 111%; in assay [19], 106%.
